Assays:
Assay in all cases: DAPPL (digital affinity profiling via proximity ligation, sequencing); 10 mM Tris-HCl pH 7.5, 50 mM NaCl, 1 mM DTT, 4% glycerol, room temperature, 30 min; GST-TFs on glutathione beads, 16-mer random dsDNA library, 0.1% formaldehyde crosslink after washing; high values mean tight binding
[1] = molecular target: T1, FLI1 (Homo sapiens, UniProt Q01543 1-452); conditions: protein: recombinant; tags: N-terminal GST; dsDNA, one strand shown
T1 sequence: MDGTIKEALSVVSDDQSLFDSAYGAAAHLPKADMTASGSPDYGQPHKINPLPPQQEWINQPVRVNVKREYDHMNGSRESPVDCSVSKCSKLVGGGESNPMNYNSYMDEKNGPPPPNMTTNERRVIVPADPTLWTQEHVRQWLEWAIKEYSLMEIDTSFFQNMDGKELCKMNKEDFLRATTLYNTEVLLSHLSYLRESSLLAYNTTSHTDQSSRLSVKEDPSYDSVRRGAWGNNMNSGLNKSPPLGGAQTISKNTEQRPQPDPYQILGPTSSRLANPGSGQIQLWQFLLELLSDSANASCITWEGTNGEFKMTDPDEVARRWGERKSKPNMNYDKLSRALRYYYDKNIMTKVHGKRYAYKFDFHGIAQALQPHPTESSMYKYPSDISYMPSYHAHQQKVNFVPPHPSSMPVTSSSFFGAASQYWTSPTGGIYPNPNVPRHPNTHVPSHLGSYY
Procedure, shortened: (§1)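 After expression in yeast as GST fusions, human transcription factors were bound to glutathione beads, DNA-barcoded and mixed with a tag-only sample. The pools were incubated with 200 nmole of a 16-mer random double-stranded DNA library in Tris/NaCl/DTT/glycerol buffer (30 min, room temperature), washed and crosslinked with 0.1% formaldehyde. Proximity ligation with BsaI/T4 ligase ran for 1 h at 37 °C, before PCR amplification and sequencing on an Illumina NextSeq500. Binding signal is a hexamer's read frequency for a factor divided by its frequency for the tag-only sample.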

[2] = molecular target: T2, ELK1 (Homo sapiens, UniProt P19419 1-428); conditions: protein: recombinant; tags: N-terminal GST; dsDNA, one strand shown
T2 sequence: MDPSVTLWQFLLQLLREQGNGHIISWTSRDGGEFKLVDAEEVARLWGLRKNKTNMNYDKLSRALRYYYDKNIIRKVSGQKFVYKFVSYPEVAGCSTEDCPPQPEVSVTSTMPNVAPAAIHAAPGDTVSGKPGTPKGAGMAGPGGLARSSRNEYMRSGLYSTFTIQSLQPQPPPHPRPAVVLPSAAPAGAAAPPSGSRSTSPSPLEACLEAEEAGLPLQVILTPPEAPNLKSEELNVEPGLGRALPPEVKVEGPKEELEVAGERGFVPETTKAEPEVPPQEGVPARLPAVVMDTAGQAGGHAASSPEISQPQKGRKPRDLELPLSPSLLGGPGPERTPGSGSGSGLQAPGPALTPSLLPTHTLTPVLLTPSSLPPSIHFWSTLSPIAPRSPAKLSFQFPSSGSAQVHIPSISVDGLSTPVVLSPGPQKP
Procedure, shortened: as §1

[3] = molecular target: T3, GABPA (Homo sapiens, UniProt Q06546 1-454); conditions: protein: recombinant; tags: N-terminal GST; dsDNA, one strand shown
T3 sequence: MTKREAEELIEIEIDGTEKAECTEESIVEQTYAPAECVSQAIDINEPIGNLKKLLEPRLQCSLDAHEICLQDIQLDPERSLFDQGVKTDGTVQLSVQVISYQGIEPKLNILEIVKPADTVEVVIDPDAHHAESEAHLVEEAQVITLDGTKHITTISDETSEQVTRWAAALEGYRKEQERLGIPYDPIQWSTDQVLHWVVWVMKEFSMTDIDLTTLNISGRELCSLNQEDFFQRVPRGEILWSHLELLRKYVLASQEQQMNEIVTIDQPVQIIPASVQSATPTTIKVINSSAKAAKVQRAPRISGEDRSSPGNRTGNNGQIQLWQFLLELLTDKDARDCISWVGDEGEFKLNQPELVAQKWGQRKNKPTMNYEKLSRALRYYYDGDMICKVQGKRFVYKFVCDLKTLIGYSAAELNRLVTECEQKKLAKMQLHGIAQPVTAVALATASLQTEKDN
Procedure, shortened: as §1

[4] = molecular target: T4, ERG (Homo sapiens, UniProt P11308 1-479); conditions: protein: recombinant; tags: N-terminal GST; dsDNA, one strand shown
T4 sequence: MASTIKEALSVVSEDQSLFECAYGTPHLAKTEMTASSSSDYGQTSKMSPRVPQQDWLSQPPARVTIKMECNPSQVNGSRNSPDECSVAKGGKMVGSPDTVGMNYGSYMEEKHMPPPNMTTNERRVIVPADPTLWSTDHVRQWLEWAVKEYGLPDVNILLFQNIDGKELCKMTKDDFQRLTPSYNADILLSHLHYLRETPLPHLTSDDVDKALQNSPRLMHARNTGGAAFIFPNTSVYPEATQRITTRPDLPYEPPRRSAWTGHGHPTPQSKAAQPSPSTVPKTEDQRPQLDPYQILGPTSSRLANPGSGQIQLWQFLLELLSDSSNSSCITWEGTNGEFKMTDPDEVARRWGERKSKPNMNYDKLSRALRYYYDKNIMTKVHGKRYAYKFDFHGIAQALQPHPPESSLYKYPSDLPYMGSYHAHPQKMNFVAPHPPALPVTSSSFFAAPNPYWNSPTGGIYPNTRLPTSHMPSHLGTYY
Procedure, shortened: as §1

[5] = molecular target: ELF1 (Homo sapiens, UniProt P32519 1-619); conditions: protein: recombinant; tags: N-terminal GST; dsDNA, one strand shown
Procedure, shortened: as §1

[6] = molecular target: T5, EHF (Homo sapiens, UniProt Q9NZC4 1-300); conditions: protein: recombinant; tags: N-terminal GST; dsDNA, one strand shown
T5 sequence: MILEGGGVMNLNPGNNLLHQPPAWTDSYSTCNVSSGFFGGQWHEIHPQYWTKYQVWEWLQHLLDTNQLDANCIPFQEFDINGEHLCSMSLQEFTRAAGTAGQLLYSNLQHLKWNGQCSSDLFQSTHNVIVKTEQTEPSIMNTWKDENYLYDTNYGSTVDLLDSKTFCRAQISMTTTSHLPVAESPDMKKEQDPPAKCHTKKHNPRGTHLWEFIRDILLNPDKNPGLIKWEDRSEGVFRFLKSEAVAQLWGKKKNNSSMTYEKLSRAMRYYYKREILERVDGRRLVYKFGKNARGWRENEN
Procedure, shortened: as §1

[7] = molecular target: SPI1 (Homo sapiens, UniProt P17947 1-270); conditions: protein: recombinant; tags: N-terminal GST; dsDNA, one strand shown
Procedure, shortened: as §1

[8] = molecular target: SPIB (Homo sapiens, UniProt Q01892 1-262); conditions: protein: recombinant; tags: N-terminal GST; dsDNA, one strand shown
Procedure, shortened: as §1

[9] = molecular target: T6, ELK3 (Homo sapiens, UniProt P41970 1-407); conditions: protein: recombinant; tags: N-terminal GST; dsDNA, one strand shown
T6 sequence: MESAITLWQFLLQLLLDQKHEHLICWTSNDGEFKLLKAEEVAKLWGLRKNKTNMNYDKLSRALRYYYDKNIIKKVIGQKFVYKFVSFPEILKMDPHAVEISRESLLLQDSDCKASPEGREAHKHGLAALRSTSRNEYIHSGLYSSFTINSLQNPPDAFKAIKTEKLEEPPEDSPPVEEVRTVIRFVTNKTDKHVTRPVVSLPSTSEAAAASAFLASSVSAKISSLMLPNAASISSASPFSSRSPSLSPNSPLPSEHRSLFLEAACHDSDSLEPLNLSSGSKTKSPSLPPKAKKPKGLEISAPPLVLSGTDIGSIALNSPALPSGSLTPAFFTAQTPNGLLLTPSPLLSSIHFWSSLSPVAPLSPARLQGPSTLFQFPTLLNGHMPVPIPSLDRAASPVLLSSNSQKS
Procedure, shortened: as §1

[10] = molecular target: T7, FEV (Homo sapiens, UniProt Q99581 1-238); conditions: protein: recombinant; tags: N-terminal GST; dsDNA, one strand shown
T7 sequence: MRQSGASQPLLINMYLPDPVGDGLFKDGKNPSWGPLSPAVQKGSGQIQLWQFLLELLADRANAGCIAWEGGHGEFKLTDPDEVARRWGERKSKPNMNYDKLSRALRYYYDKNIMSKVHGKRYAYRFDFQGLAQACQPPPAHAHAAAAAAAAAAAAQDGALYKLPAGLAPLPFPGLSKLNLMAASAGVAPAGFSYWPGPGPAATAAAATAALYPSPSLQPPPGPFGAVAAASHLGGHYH
Procedure, shortened: as §1

[11] = molecular target: ETV5 (Homo sapiens, UniProt P41161 1-510); conditions: protein: recombinant; tags: N-terminal GST; dsDNA, one strand shown
Procedure, shortened: as §1

[12] = molecular target: HSF1 (Homo sapiens, UniProt Q00613 1-529); conditions: protein: recombinant; tags: N-terminal GST; chain copies: 3; dsDNA, one strand shown
Procedure, shortened: as §1

[13] = molecular target: T8, SPIC (Homo sapiens, UniProt Q8N5J4 1-248); conditions: protein: recombinant; tags: N-terminal GST; dsDNA, one strand shown
T8 sequence: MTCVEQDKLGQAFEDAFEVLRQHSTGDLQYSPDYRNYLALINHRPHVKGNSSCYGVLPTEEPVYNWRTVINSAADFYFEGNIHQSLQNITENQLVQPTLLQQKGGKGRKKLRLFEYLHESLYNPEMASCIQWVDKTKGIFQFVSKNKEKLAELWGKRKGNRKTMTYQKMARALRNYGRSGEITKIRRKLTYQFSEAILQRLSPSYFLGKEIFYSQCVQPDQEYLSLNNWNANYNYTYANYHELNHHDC
Procedure, shortened: as §1

[14] = molecular target: ELF4 (Homo sapiens, UniProt Q99607 1-663); conditions: protein: recombinant; tags: N-terminal GST; dsDNA, one strand shown
Procedure, shortened: as §1

[15] = molecular target: T9, ELK4 (Homo sapiens, UniProt P28324-2 1-405); conditions: protein: recombinant; tags: N-terminal GST; dsDNA, one strand shown
T9 sequence: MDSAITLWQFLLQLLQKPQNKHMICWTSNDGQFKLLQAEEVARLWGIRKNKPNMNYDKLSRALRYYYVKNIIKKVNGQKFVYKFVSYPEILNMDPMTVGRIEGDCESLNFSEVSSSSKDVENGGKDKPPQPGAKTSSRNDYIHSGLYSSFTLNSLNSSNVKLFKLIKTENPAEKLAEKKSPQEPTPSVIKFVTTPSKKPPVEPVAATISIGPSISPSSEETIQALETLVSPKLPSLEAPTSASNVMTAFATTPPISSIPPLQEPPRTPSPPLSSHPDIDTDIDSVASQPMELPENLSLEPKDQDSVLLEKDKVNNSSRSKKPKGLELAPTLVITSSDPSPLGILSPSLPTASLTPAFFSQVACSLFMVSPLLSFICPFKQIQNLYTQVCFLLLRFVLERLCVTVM
Procedure, shortened: as §1

[16] = molecular target: T10, ETV2 (Homo sapiens, UniProt O00321 1-342); conditions: protein: recombinant; tags: N-terminal GST; dsDNA, one strand shown
T10 sequence: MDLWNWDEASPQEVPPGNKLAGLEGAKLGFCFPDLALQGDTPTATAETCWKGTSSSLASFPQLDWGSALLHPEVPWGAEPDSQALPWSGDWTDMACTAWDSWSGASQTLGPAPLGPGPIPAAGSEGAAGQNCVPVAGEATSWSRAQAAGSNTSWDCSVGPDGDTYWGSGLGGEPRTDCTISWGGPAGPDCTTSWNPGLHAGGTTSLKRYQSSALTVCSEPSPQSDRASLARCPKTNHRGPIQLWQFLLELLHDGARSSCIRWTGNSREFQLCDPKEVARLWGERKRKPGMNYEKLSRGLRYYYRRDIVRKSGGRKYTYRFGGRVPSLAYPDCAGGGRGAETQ
Procedure, shortened: as §1

[17] = molecular target: T11, ELF3 (Homo sapiens, UniProt P78545 1-371); conditions: protein: recombinant; tags: N-terminal GST; dsDNA, one strand shown
T11 sequence: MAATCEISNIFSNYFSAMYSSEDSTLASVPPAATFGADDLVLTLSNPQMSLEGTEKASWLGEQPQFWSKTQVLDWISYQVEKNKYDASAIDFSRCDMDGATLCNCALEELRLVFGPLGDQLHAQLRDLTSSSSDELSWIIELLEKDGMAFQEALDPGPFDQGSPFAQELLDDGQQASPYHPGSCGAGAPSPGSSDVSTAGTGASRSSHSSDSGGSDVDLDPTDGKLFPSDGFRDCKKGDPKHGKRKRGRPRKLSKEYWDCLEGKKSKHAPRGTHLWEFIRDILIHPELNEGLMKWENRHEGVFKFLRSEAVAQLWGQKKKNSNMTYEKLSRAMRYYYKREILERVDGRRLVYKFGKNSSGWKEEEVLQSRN
Procedure, shortened: as §1

[18] = molecular target: CRX (Homo sapiens, UniProt O43186 1-299); conditions: protein: recombinant; tags: N-terminal GST; dsDNA, one strand shown
Procedure, shortened: as §1

[19] = molecular target: ETV1 (Homo sapiens, UniProt P50549 1-477); conditions: protein: recombinant; tags: N-terminal GST; dsDNA, one strand shown
Procedure, shortened: as §1

Sequence of ETV1 (P50549 whole entry): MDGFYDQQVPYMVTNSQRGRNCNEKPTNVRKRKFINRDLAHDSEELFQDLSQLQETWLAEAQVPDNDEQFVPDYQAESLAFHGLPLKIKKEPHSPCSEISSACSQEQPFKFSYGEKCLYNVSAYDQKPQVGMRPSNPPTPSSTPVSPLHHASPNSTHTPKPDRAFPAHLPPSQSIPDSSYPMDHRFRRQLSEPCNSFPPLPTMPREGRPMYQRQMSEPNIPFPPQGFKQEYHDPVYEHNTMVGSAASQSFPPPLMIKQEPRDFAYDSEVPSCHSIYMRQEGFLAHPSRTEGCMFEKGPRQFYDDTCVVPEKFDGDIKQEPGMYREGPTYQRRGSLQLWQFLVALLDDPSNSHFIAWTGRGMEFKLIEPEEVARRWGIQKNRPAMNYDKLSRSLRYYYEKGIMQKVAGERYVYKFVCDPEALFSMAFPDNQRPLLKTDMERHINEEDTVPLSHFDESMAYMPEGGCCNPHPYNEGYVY
Sequence of HSF1 (Q00613 whole entry): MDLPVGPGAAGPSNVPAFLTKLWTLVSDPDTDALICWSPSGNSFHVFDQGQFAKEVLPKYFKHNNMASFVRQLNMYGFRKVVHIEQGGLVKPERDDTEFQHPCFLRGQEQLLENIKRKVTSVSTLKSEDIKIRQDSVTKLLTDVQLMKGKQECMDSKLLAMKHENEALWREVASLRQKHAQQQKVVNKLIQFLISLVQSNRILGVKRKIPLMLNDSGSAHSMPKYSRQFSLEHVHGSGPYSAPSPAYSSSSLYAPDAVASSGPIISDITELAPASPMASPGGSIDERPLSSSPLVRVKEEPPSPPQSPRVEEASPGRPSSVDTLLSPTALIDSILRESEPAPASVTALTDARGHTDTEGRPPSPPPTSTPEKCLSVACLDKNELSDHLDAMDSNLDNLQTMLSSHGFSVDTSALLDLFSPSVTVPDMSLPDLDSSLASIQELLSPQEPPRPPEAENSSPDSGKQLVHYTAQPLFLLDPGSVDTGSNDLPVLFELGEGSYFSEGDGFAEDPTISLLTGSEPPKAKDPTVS
Sequence of ELF1 (P32519 whole entry): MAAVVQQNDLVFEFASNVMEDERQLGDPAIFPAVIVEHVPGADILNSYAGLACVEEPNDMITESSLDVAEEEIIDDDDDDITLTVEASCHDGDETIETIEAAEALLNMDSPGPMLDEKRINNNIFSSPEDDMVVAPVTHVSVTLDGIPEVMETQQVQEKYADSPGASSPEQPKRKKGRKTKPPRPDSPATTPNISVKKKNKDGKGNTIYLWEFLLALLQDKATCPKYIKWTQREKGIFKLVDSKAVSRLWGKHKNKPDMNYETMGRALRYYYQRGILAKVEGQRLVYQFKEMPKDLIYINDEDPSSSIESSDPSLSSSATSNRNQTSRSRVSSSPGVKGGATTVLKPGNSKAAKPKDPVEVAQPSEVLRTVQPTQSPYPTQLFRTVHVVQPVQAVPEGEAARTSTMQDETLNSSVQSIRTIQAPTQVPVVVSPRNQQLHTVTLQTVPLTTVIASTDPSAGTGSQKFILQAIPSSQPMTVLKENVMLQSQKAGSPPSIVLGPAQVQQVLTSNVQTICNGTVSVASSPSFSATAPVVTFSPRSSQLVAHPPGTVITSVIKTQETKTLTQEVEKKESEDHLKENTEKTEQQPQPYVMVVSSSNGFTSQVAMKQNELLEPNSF
Sequence of ELF4 (Q99607 whole entry): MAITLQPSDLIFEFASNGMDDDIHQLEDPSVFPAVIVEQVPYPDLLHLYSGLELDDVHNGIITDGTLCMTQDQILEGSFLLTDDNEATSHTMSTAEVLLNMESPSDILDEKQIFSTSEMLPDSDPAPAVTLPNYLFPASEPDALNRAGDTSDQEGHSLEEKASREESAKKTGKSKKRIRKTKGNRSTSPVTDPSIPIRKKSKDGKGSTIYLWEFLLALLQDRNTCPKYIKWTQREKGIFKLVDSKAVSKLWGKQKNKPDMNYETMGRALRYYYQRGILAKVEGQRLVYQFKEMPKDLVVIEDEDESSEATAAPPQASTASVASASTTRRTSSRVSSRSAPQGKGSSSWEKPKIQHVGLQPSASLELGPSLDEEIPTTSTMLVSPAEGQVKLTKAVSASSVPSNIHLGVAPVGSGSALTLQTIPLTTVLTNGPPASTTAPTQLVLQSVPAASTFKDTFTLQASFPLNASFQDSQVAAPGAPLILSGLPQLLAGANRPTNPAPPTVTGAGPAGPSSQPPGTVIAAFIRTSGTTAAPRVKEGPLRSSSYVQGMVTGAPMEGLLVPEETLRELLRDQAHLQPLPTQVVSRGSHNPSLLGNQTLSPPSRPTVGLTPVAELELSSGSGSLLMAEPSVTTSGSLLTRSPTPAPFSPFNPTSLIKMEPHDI
Sequence of ETV5 (P41161 whole entry): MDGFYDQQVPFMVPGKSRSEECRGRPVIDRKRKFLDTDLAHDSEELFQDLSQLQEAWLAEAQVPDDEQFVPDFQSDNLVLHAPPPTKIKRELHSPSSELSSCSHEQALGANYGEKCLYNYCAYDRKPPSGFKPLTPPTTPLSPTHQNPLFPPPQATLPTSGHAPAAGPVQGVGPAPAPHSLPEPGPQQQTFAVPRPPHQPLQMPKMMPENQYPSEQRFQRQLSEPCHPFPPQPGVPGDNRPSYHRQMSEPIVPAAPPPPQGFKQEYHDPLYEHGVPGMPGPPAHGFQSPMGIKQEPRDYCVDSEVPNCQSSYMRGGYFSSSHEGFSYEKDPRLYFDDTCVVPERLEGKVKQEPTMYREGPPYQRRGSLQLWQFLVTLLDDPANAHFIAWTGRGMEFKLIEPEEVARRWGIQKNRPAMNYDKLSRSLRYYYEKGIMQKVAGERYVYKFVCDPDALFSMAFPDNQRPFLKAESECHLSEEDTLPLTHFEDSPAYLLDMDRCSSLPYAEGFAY
Sequence of CRX (O43186 whole entry): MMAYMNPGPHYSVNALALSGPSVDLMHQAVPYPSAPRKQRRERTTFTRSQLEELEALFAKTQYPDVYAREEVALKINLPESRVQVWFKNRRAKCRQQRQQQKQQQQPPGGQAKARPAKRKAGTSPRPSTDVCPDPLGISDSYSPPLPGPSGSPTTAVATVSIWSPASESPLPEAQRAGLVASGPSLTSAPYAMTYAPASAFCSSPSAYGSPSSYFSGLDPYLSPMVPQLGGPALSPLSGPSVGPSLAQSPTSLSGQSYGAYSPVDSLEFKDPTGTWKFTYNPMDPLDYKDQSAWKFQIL
Sequence of SPIB (Q01892 whole entry): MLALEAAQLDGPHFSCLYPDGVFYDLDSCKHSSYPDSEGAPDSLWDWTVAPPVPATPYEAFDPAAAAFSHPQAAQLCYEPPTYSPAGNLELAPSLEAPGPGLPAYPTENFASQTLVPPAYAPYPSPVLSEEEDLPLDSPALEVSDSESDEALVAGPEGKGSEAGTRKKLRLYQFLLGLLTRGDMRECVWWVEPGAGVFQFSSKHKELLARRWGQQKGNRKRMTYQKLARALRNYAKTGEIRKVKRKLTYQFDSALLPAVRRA

TAGTTC
binding signal [1]: 1.47 fold enrichment (6-mer frequency, TF over GST control) | binding signal [2]: 1.41 fold enrichment (6-mer frequency, TF over GST control) | binding signal [3]: 1.28 fold enrichment (6-mer frequency, TF over GST control) | binding signal [4]: 1.45 fold enrichment (6-mer frequency, TF over GST control) | binding signal [5]: 1.37 fold enrichment (6-mer frequency, TF over GST control) | binding signal [6]: 1.3 fold enrichment (6-mer frequency, TF over GST control) | binding signal [7]: 1.43 fold enrichment (6-mer frequency, TF over GST control) | binding signal [8]: 1.51 fold enrichment (6-mer frequency, TF over GST control) | binding signal [9]: 1.15 fold enrichment (6-mer frequency, TF over GST control) | binding signal [10]: 1.28 fold enrichment (6-mer frequency, TF over GST control) | binding signal [11]: 1.41 fold enrichment (6-mer frequency, TF over GST control) | binding signal [12]: 1.45 fold enrichment (6-mer frequency, TF over GST control) | binding signal [13]: 1.47 fold enrichment (6-mer frequency, TF over GST control) | binding signal [14]: 1.43 fold enrichment (6-mer frequency, TF over GST control) | binding signal [15]: 1.49 fold enrichment (6-mer frequency, TF over GST control) | binding signal [16]: 1.4 fold enrichment (6-mer frequency, TF over GST control) | binding signal [17]: 1.49 fold enrichment (6-mer frequency, TF over GST control) | binding signal [18]: 1.23 fold enrichment (6-mer frequency, TF over GST control) | binding signal [19]: 1.4 fold enrichment (6-mer frequency, TF over GST control)

Source: PMC7862700, “An all-to-all approach to the identification of sequence-specific readers for epigenetic DNA modifications on cytosine”
